This is an account of results in PubChem BioAssay (NCI).

Assay in all cases: NCI-60 one-dose screen, 48 h (100 = growth as untreated, 0 = no growth, -100 = all killed)
What all share (settings): 10 µM unless noted

Assay [1] deals with NCI-H23 lung.
Assay [2] deals with NCI-H226 lung.
Assay [3] deals with NCI-H322M lung.
Assay [4] concerns HOP-62 NSCLC.
The subject of assay [5] is NCI-H460 lung.
Assay [6] deals with HOP-92 NSCLC.
The subject of assay [7] is NCI-H522 lung.
The subject of assay [8] is A549/ATCC NSCLC.
For assay [9], the system named is 786-0 renal.
Assay [10] concerns COLO 205 colon.

Compounds without any hit were thinned out: in the full panel of roughly 83,000, 20% have a hit.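 Step 1: grow cells in 96-well plates. Step 2: add test compound at a single concentration. Step 3: incubate 48 h. Step 4: record percent growth.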 Values without a mark were called inactive. Active and inactive are the calls of the source. Rule for the calls: active = growth percent below 10; inactive = the rest.

As to `CCN(CC)c1ccc(/C=C/c2cc(C)c3ccccc3n2)cc1`, the growth in [1] was 64%; in [2], 61.1%; in assay [3], 101%; in assay [4], 46.7%; in assay [5], 43%; in assay [6] it was 82.2%. The growth in [7] is 31.3%; in assay [8] it was 53.9%; in assay [9], 94.6%; in [10], 24.7%.
Turning to `C/C(=N\Nc1ccc2ccccc2n1)c1ccccn1`, the growth in [1] was 23.3%; in assay [2], 0.47% (active); in assay [3], -12% (active); in assay [4] it was 5.02% (active); in assay [5] it was 0.889% (active); in [6], -10.9% (active). For the same molecule, the growth in [7] was -16.4% (active); in assay [8], 4.55% (active); in assay [9], 6.89% (active); in assay [10] it was 0.767% (active).
As to `CC(=O)O[C@H]1CC[C@@]2(C)[C@@H](CC[C@@H]3[C@@H]2CC(=O)[C@@]2(C)[C@H]3C[C@@H](C3CCCC3=O)[C@@H]2C(C)=O)C1` (stereo not given in full), the growth was 107% in [1]; 112% in assay [2]; 106% in assay [3]; 100% in assay [4]; 111% in [5]; 93.1% in [6]. Further, the growth was 82.5% in assay [7], 101% in assay [8], 105% in assay [9] and 116% in [10].
`CCN1CCN(C(=O)[C@]23CC[C@@H](C)[C@H](C)[C@H]2C2=CC[C@@H]4[C@@]5(C)C/C(=C/c6cccc(OC)c6OC)C(=O)C(C)(C)[C@@H]5CC[C@@]4(C)[C@]2(C)CC3)CC1`: the growth in assay [1] was 42.9%; in [2], 46.2%; in assay [3] it was 83.7%; in assay [4] it was 57.7%; in [5], 20.1%; in assay [6], 46.9%. Besides, the growth in assay [7] was 52.9%; in assay [8], 36.1%; in assay [9], 49.7%; in assay [10], 32.2%.
Consider `COc1cc2nc(Cl)nc(Nc3cccc(C(=O)/C=C/c4ccccc4)c3)c2cc1OC`, for which the growth was 68.6% in [1]; 66.1% in assay [2]; 90.3% in [3]; 70.1% in [4]; 89% in assay [5]; 82.2% in [6]. Besides, the growth in [7] is 56.9%; in assay [8], 74.5%; in assay [9], 52.7%; in assay [10], 62.9%.
For `COc1ccc2c(c1)c(-c1nc(-c3c[nH]c4ncccc34)cs1)cn2CCNC(=O)OC(C)(C)C`, the growth was 70.6% in [1]; 72% in assay [2]; 82.6% in assay [3]; 64.1% in [4]; 82.2% in assay [5]; 54.9% in assay [6]. Also, the growth in [7] is 61%; in [8] it was 72.6%; in assay [9] it was 73.6%; in assay [10] it was 84.6%.
For `COc1ccc(NC(=O)c2ccoc2COc2ccccc2)cc1`, the growth is 95.7% in assay [1]; 98.8% in assay [2]; 101% in [3]; 100% in assay [4]; 106% in [5]; 88.8% in [6]. In addition, the growth in assay [7] was 90.2%; in [8], 102%; in assay [9], 96.9%; in [10] it was 110%.
On to `Nc1nc(N)c2nc3c(nc2n1)CCCCCCCCCC3`, for which the growth in assay [1] is 37.1%; in assay [2], 102%; in assay [3] it was 59.1%; in [4] it was 58.1%; in assay [5], 14.3%; in [6], 79.7%. Further, the growth in assay [7] is 53.8%; in [8], 20.4%; in assay [9], 31.9%; in assay [10] it was 54.1%.
On to `Cc1cc(N2CCOCC2)nc(N(CCCNc2ccnc3cc(Cl)ccc23)Cc2ccco2)n1`, for which the growth is 35.3% in [1]; 74.7% in assay [2]; 28.7% in assay [3]; 12.9% in assay [4]; 18.8% in assay [5]; 34% in assay [6]. Besides, the growth in assay [7] is 40.2%; in assay [8] it was 18.9%; in assay [9], 42.1%; in [10], 3.4% (active).
As to `O=C(O[C@@H]1Cc2c(O)cc(O)cc2O[C@@H]1c1cc(O)c(O)c(O)c1)c1cc(O)c2c(c1)OCO2`, the growth is 92.6% in [1]; 93% in assay [2]; 107% in assay [3]; 98.5% in assay [4]; 105% in [5]; 95.1% in assay [6]. For the same molecule, the growth in [7] was 83.3%; in assay [8], 82.5%; in assay [9], 94.4%; in [10] it was 104%.
With `COc1cc2nc(Cl)nc(Nc3cccc(C(=O)/C=C/c4ccc(Cl)cc4)c3)c2cc1OC`, the growth in assay [1] is 80.9%; in assay [2] it was 88.1%; in assay [3] it was 83.1%; in assay [4] it was 86.8%; in assay [5], 91.3%; in assay [6], 78.3%. In addition, the growth in assay [7] was 77.6%; in assay [8], 78.2%; in assay [9], 64.8%; in assay [10] it was 86.9%.
In the case of `COC(=O)C(N)CSC(c1ccccc1)(c1ccccc1)c1ccccc1` (stereo not given), the growth in assay [1] is 45.5%; in [2], 77.6%; in assay [3] it was 9.37% (active); in assay [4], 44.6%; in assay [5], 8.85% (active); in assay [6], 55.1%. Further, the growth is -43.6% (active) in assay [7], 31.3% in [8], 53.7% in [9] and 1.18% (active) in assay [10].
Regarding `O=c1c2sc3ncc(Br)cc3c2ncn1-c1cccc(Cl)c1`, the growth is 87.4% in assay [1]; 87.3% in [2]; 48.2% in assay [3]; 60.3% in assay [4]; 24.9% in assay [5]; 72.7% in [6]. Besides, the growth in assay [7] was 82.8%; in assay [8], 43%; in [9], 89%; in assay [10], 86.3%.
As for `C/C(=N/NC(N)=S)C(=O)O`, the growth in [1] is 101%; in assay [2], 90.1%; in [3], 103%; in [4], 107%; in [5], 99.3%; in [6], 107%. The growth in assay [7] is 95.9%; in assay [8], 76%; in assay [9], 102%; in [10], 119%.
Consider `COC(=O)[C@]12CC[C@@H](C)[C@H](C)[C@@H]1C1=CC(=O)[C@@H]3[C@@]4(C)C[C@@H](O)[C@H](O)[C@@]5(C)COC(=C45)C[C@@]3(C)[C@]1(C)CC2`, for which the growth in assay [1] is 76.9%; in [2], 81.6%; in assay [3], 88.4%; in assay [4], 50.8%; in assay [5] it was 34.6%; in assay [6], 45.6%. The growth in assay [7] is 51%; in assay [8], 41.6%; in assay [9], 78.5%; in [10], 40.8%.
In the case of `COc1cnc2c(c1)C(=O)c1c-2n(CCCNCCN2CCOCC2)c(=O)c2cc([N+](=O)[O-])ccc12`, the growth in assay [1] was -21.7% (active); in assay [2], -52.7% (active); in [3], 6.04% (active); in assay [4] it was -0.313% (active); in assay [5], -55.2% (active); in assay [6] it was -4.05% (active). The growth in [7] is -19.9% (active); in [8], -72.1% (active); in assay [9], -53.6% (active); in [10], -2.78% (active).
Turning to `CCC(CC)C(=O)OC(C)COc1ccc(C(C)(C)C)cc1` (stereo not given), the growth in [1] is 105%; in [2] it was 100%; in assay [3] it was 109%; in assay [4] it was 103%; in [5], 106%; in assay [6] it was 92.6%. Besides, the growth in assay [7] is 70.5%; in [8], 69.2%; in assay [9], 97.4%; in assay [10], 124%.
For the molecule `c1ccc2[nH]c(-c3ccc(Nc4nc(N5CCCCC5)nc(N5CCOCC5)n4)cc3)nc2c1`, the growth in [1] was 19.7%; in assay [2], 32.7%; in assay [3], 35%; in [4], -45.2% (active); in assay [5], 0.809% (active); in assay [6], 43.3%. Also, the growth in [7] was 9.25% (active); in assay [8] it was 13.9%; in [9], -57.3% (active); in assay [10] it was -61.3% (active).
`CN1CCN(CCOc2ccc(-c3cnc4c(-c5cccc(F)c5)cnn4c3)cc2)CC1`: the growth in assay [1] was 62.6%; in assay [2], 109%; in assay [3], 89.8%; in assay [4] it was 90%; in [5], 1.99% (active); in assay [6], 24.8%. The growth is 82% in assay [7], 49.4% in assay [8], 57% in [9] and 32.4% in assay [10].
As for `Brc1ccc(Cn2nnnc2-c2ccn(-c3ccccc3)n2)cc1`, the growth in [1] is 62.3%; in assay [2], 62.8%; in [3] it was 76.8%; in [4], 74.3%; in assay [5], 73.8%; in [6], 63.8%. The growth is -1.66% (active) in [7], 67.8% in [8], 82.8% in [9] and 96.6% in assay [10].
